Results taken from the supplement of paper PMC10849652.
The full data set covers some 8,800 targets. This sample favours those with a hit. About 0.5% of all pairs of compound and target were hits.

What was measured:
Assay in all cases: log2 fold change, soluble protein after heating vs DMSO (PISA); higher = thermal stabilisation; K562 lysate, 10 uM; active = over 0.2 and 3.5 SD of the protein, either way, in both replicates (recomputed)
lapatinib = compound: CS(=O)(=O)CCNCc1ccc(-c2ccc3ncnc(Nc4ccc(OCc5cccc(F)c5)c(Cl)c4)c3c2)o1 [lapatinib]
Procedure, shortened: (§1)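 To prepare the extract, K562 pellets were dounce-homogenised in PBS pH 7.4 with 1 mM MgCl2, giving crude material at 1 mg/mL protein. This was treated with 10 μM compound for 30 min, then heated in aliquots for 3 min over 48°C-58°C before pooling and addition of NP-40 to 0.5% at 4°C. Centrifugation at 21,000xg for 90 min left soluble protein in the supernatant, which TMTpro 16plex LC-MS/MS quantified with equalised channel sums. Results are log-two fold changes in thermal stability compared with solvent controls, from duplicates.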

pictilisib = compound: CS(=O)(=O)N1CCN(Cc2cc3nc(-c4cccc5[nH]ncc45)nc(N4CCOCC4)c3s2)CC1 [pictilisib]
Procedure, shortened: as §1

crizotinib = compound: C[C@@H](Oc1cc(-c2cnn(C3CCNCC3)c2)cnc1N)c1c(Cl)ccc(F)c1Cl [crizotinib]
Procedure, shortened: as §1

[1] = compound: C[C@H](C1=CC=C(C=C1)C(=O)NC2=C3C=CNC3=NC=C2)N
Procedure, shortened: as §1

duvelisib = compound: C[C@H](Nc1ncnc2nc[nH]c12)c1cc2cccc(Cl)c2c(=O)n1-c1ccccc1 [duvelisib]
Procedure, shortened: as §1

gandotinib = compound: Cc1cc(Nc2cc(CN3CCOCC3)c3nc(C)c(Cc4ccc(Cl)cc4F)n3n2)n[nH]1 [gandotinib]
Procedure, shortened: as §1

tozasertib = compound: Cc1cc(Nc2cc(N3CCN(C)CC3)nc(Sc3ccc(NC(=O)C4CC4)cc3)n2)n[nH]1 [tozasertib]
Procedure, shortened: as §1

doramapimod = compound: Cc1ccc(-n2nc(C(C)(C)C)cc2NC(=O)Nc2ccc(OCCN3CCOCC3)c3ccccc23)cc1 [doramapimod]
Procedure, shortened: as §1

bafetinib = compound: Cc1ccc(NC(=O)c2ccc(CN3CC[C@H](N(C)C)C3)c(C(F)(F)F)c2)cc1Nc1nccc(-c2cncnc2)n1 [bafetinib]
Procedure, shortened: as §1

[2] = compound: Cc1cccc(CC(=O)N2CCc3c2ccc(-c2cn(C)c4ncnc(N)c24)c3F)n1
Procedure, shortened: as §1

nilotinib = compound: Cc1cn(-c2cc(NC(=O)c3ccc(C)c(Nc4nccc(-c5cccnc5)n4)c3)cc(C(F)(F)F)c2)cn1 [nilotinib]
Procedure, shortened: as §1

[3] = compound: Cc1nc(Nc2n[nH]c3c2CN(C(=O)N[C@H](CN(C)C)c2ccccc2)C3(C)C)c2sccc2n1
Procedure, shortened: as §1

dasatinib = compound: Cc1nc(Nc2ncc(C(=O)Nc3c(C)cccc3Cl)s2)cc(N2CCN(CCO)CC2)n1 [dasatinib]
Procedure, shortened: as §1

[4] = compound: Cc1ncc(-c2ccnc(Nc3ccc(S(C)(=O)=O)cc3)n2)n1C(C)C
Procedure, shortened: as §1

[5] = compound: Cn1cc(-c2ccc3c(c2)CCN3C(=O)Cc2cccc(C(F)(F)F)c2)c2c(N)ncnc21
Procedure, shortened: as §1

quisinostat = compound: Cn1cc(CNCC2CCN(c3ncc(C(=O)NO)cn3)CC2)c2ccccc21 [quisinostat]
Procedure, shortened: as §1

tipifarnib = compound: Cn1cncc1[C@@](N)(c1ccc(Cl)cc1)c1ccc2c(c1)c(-c1cccc(Cl)c1)cc(=O)n2C [tipifarnib]
Procedure, shortened: as §1

[6] = compound: NC(=O)Nc1cc(-c2cccc(F)c2)sc1C(=O)N[C@H]1CCCNC1
Procedure, shortened: as §1

[7] = compound: NC(=O)c1cnc(N[C@@H]2CCCC[C@@H]2N)nc1Nc1cccc(-n2nccn2)c1
Procedure, shortened: as §1

[8] = compound: NC1(c2ccc(-c3nc4ccn5c(=O)[nH]nc5c4cc3-c3ccccc3)cc2)CCC1
Procedure, shortened: as §1

Measured: log2 fold change

CAMKK2 (UniProt Q96RR4)
UniProt Q96RR4, sequence (Q96RR4 whole entry, looked up): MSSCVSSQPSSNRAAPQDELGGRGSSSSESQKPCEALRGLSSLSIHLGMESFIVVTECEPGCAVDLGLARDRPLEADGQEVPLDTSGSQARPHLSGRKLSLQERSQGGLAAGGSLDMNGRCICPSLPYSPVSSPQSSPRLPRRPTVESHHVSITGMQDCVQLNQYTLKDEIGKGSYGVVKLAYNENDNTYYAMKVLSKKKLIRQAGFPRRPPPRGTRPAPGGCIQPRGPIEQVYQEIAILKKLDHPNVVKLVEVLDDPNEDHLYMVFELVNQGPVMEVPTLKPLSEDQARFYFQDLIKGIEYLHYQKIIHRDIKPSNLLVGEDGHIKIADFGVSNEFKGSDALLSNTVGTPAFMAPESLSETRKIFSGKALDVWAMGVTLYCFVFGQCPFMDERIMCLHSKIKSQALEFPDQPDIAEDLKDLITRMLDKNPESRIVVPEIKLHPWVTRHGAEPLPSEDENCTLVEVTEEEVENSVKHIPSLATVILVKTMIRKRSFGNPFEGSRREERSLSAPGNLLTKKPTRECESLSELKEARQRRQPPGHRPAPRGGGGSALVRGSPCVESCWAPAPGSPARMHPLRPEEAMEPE
inactive: lapatinib -0.018 | pictilisib 0.006 | crizotinib 0.108 | [1] 0.023 | duvelisib 0.058 | tozasertib -0.055 | doramapimod 0.031 | bafetinib 0.018 | [2] -0.056 | nilotinib -0.038 | [3] 0.176 | dasatinib 0.031 | [4] 0.028 | [5] 0.023 | quisinostat -0.01 | tipifarnib -0.037 | [6] 0.1 | [7] -0.046 | [8] 0
active: gandotinib 0.257

CASP3 (UniProt P42574)
UniProt P42574, sequence (P42574 whole entry, looked up): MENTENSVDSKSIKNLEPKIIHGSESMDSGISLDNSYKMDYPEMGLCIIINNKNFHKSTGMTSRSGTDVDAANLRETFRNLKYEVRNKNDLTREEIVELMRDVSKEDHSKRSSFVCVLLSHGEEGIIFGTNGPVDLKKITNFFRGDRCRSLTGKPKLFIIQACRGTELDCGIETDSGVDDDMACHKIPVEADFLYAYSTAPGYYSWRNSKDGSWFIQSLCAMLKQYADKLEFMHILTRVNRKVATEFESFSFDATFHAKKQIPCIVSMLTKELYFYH
active: [1] 0.249
inactive: lapatinib 0.013 | pictilisib -0.021 | crizotinib 0.001 | duvelisib 0.007 | gandotinib -0.084 | tozasertib -0.016 | doramapimod 0.005 | bafetinib 0.107 | [2] -0.089 | nilotinib 0.032 | [3] -0.024 | dasatinib 0.053 | [4] 0.023 | [5] 0.008 | quisinostat -0.029 | tipifarnib -0.033 | [6] 0 | [7] -0.01 | [8] 0.022

C1orf112 (UniProt Q9NSG2)
active: [2] 0.279
inactive: lapatinib 0.018 | pictilisib -0.004 | crizotinib -0.055 | [1] -0.073 | duvelisib -0.035 | gandotinib 0.232 | tozasertib -0.091 | doramapimod 0.021 | bafetinib 0.005 | nilotinib 0.089 | [3] -0.015 | dasatinib -0.102 | [4] 0.017 | [5] 0.05 | quisinostat -0.1 | tipifarnib -0.046 | [6] 0.036 | [7] -0.03 | [8] -0.007

CAD (UniProt P27708)
inactive: lapatinib -0.023 | pictilisib -0.02 | crizotinib -0.038 | [1] -0.024 | duvelisib -0.011 | gandotinib -0.019 | tozasertib 0 | doramapimod 0.02 | bafetinib -0.052 | [2] 0.07 | nilotinib 0.004 | [3] 0.013 | dasatinib -0.094 | [4] -0.001 | [5] 0.038 | quisinostat -0.02 | tipifarnib -0.005 | [6] 0.023 | [7] -0.006 | [8] 0.004

BRAT1 (UniProt Q6PJG6)
UniProt Q6PJG6, sequence (Q6PJG6 whole entry, looked up): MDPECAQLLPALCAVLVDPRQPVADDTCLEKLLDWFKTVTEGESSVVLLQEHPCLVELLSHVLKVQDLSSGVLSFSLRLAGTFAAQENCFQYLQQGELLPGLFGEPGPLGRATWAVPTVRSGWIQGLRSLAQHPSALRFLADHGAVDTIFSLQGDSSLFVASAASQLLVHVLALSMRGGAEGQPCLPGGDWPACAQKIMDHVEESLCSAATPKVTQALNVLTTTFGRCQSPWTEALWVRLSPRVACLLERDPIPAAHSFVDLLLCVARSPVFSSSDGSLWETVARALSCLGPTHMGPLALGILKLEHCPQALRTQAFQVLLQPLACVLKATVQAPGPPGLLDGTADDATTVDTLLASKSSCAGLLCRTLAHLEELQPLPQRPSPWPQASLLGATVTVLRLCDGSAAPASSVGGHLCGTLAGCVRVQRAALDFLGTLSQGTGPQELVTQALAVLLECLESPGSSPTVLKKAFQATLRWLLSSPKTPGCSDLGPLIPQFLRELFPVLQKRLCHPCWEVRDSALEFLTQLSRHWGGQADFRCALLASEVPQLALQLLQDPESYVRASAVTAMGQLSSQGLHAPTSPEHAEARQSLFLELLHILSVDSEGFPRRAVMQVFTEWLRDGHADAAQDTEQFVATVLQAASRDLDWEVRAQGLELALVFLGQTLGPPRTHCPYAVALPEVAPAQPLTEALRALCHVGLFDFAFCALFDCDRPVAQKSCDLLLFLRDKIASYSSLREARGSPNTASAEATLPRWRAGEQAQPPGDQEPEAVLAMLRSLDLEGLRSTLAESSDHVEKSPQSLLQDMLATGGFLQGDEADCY
inactive: lapatinib 0.026 | pictilisib -0.013 | crizotinib -0.103 | [1] 0 | duvelisib -0.001 | gandotinib -0.1 | tozasertib 0.017 | doramapimod 0.052 | bafetinib -0.014 | [2] 0.038 | nilotinib 0.031 | [3] -0.016 | dasatinib -0.046 | [4] 0.01 | [5] 0.046 | quisinostat -0.07 | tipifarnib 0 | [6] 0.008 | [7] 0.047 | [8] -0.017

CELF2 isoform 3 (UniProt O95319)
UniProt O95319, sequence (O95319 whole entry, looked up): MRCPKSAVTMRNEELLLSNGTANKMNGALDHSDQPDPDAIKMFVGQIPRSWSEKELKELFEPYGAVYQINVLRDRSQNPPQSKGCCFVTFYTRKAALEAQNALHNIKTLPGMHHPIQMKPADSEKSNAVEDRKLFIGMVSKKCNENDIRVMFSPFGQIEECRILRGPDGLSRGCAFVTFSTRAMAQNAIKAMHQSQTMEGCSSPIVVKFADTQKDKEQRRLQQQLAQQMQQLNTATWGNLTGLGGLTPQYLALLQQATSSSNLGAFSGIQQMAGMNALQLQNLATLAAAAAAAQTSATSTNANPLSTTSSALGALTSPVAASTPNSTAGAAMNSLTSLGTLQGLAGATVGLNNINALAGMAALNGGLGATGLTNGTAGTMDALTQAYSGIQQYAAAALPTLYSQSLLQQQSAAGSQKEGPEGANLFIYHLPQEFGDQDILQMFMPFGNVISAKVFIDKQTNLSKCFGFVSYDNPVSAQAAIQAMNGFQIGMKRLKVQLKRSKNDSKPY
inactive: lapatinib 0.039 | pictilisib 0.032 | crizotinib 0.072 | [1] 0.104 | duvelisib -0.001 | gandotinib -0.052 | tozasertib 0.017 | bafetinib -0.042 | [2] -0.124 | nilotinib 0.054 | [3] 0.038 | dasatinib -0.015 | [4] -0.028 | [5] -0.043 | quisinostat 0.036 | tipifarnib -0.129 | [6] -0.037 | [7] -0.021 | [8] 0.068
active: doramapimod -0.579

CDK5RAP2 (UniProt Q96SN8)
UniProt Q96SN8, sequence (Q96SN8 whole entry, looked up): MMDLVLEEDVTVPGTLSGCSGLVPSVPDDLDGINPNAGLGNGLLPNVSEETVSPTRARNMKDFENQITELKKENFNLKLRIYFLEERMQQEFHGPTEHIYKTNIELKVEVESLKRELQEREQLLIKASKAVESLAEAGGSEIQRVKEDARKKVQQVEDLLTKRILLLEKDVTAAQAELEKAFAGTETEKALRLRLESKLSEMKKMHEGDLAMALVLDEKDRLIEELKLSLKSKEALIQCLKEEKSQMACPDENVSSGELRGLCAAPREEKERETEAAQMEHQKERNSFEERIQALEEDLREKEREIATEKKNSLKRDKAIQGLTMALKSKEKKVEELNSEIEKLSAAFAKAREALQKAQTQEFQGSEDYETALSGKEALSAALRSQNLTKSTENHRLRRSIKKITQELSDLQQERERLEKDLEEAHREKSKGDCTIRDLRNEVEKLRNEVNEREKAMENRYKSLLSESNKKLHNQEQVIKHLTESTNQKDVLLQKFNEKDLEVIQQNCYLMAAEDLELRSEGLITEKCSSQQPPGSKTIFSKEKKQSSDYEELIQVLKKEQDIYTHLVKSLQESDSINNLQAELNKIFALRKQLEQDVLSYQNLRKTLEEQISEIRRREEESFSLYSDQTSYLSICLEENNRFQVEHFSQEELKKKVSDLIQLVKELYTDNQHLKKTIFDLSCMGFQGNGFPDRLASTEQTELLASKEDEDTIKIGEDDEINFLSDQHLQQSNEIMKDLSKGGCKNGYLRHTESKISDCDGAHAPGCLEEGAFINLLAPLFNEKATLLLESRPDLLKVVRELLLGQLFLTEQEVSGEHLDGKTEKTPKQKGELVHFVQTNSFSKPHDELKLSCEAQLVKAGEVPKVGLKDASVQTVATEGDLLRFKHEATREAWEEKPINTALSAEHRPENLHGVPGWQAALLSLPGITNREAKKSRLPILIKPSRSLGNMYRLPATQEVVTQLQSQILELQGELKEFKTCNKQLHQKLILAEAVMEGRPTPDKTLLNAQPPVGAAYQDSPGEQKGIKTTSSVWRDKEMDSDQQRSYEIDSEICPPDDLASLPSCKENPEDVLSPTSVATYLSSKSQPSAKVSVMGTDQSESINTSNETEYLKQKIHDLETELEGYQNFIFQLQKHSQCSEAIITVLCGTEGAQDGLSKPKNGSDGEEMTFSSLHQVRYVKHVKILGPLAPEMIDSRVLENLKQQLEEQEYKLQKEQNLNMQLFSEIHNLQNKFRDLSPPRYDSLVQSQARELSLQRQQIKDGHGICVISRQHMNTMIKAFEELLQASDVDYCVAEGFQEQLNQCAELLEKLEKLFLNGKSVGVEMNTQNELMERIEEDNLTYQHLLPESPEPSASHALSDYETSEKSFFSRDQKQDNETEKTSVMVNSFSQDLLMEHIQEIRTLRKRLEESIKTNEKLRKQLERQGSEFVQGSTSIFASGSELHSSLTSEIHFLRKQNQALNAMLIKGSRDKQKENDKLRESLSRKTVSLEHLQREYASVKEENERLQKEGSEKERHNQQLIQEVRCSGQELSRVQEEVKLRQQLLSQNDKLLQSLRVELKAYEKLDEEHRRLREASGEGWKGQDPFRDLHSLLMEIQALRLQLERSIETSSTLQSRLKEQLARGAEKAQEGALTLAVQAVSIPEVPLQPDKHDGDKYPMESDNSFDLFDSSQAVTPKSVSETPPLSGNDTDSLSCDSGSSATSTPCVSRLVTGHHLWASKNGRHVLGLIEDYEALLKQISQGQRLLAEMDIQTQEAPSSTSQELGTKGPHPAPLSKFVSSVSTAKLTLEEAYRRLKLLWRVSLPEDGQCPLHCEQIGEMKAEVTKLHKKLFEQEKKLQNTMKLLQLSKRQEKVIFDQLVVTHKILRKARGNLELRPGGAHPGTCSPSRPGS
inactive: lapatinib -0.182 | pictilisib -0.04 | crizotinib -0.035 | [1] -0.032 | duvelisib 0.023 | gandotinib -0.092 | tozasertib 0.024 | doramapimod 0.003 | bafetinib 0 | [2] 0.084 | nilotinib 0.024 | [3] -0.009 | dasatinib -0.002 | [4] 0.056 | [5] -0.015 | quisinostat -0.081 | tipifarnib -0.011 | [6] -0.006 | [7] -0.104 | [8] -0.001

BCAR1 isoform 6 (UniProt P56945)
inactive: lapatinib -0.044 | pictilisib 0.003 | crizotinib 0.003 | [1] 0.071 | duvelisib 0.008 | gandotinib -0.113 | tozasertib 0.01 | doramapimod -0.039 | bafetinib -0.073 | [2] -0.104 | nilotinib -0.021 | [3] -0.015 | dasatinib 0.001 | [4] -0.068 | [5] 0.018 | quisinostat 0.021 | tipifarnib -0.006 | [6] 0.016 | [7] -0.009 | [8] 0.008

CBR1 (UniProt P16152)
UniProt P16152, sequence (P16152 whole entry, looked up): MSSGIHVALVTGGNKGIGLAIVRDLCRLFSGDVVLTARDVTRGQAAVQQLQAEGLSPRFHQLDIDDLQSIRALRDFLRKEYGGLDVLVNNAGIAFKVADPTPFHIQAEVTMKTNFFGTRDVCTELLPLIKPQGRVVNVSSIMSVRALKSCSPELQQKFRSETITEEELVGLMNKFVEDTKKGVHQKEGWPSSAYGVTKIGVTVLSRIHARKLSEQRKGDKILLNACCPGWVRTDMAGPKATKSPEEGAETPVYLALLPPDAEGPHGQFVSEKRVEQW
inactive: lapatinib 0.023 | pictilisib -0.027 | crizotinib 0.043 | [1] -0.082 | duvelisib -0.037 | gandotinib 0.001 | tozasertib 0.003 | doramapimod -0.044 | bafetinib 0.034 | [2] 0.032 | nilotinib 0.046 | [3] 0.046 | dasatinib 0.1 | [4] 0.076 | [5] -0.02 | quisinostat 0.113 | tipifarnib -0.001 | [6] -0.021 | [7] -0.02 | [8] 0.016

C15orf41 (UniProt Q9Y2V0)
UniProt Q9Y2V0, sequence (Q9Y2V0 whole entry, looked up): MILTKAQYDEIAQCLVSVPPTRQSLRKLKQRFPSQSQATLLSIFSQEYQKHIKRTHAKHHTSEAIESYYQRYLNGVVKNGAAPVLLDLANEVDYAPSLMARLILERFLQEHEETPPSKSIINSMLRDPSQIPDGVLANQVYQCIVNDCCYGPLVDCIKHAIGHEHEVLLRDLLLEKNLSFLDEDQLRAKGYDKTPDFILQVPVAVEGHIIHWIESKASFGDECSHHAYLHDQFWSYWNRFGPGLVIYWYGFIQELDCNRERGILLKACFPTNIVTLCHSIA
inactive: lapatinib -0.078 | pictilisib 0.007 | crizotinib -0.033 | [1] 0.03 | duvelisib 0.059 | gandotinib 0.002 | tozasertib 0.102 | doramapimod -0.035 | bafetinib 0.009 | [2] -0.017 | nilotinib -0.041 | [3] 0 | dasatinib 0.09 | [4] 0.038 | [5] -0.036 | quisinostat -0.023 | tipifarnib -0.014 | [6] 0.076 | [7] 0.024 | [8] 0

CEBPZOS (UniProt A8MTT3)
UniProt A8MTT3, sequence (A8MTT3 whole entry, looked up): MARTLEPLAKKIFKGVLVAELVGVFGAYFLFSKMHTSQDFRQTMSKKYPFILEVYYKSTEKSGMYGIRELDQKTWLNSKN
active: [2] 0.203
inactive: lapatinib -0.001 | crizotinib -0.025 | [1] -0.352 | duvelisib 0.035 | gandotinib -0.044 | tozasertib 0.039 | doramapimod 0.177 | nilotinib 0.069 | [3] -0.01 | dasatinib 0.053 | [4] 0.024 | [5] 0.044 | quisinostat 0.02 | tipifarnib -0.017 | [6] -0.039 | [7] -0.004 | [8] -0.008

BICRA (UniProt Q9NZM4)
inactive: lapatinib -0.099 | pictilisib 0.052 | crizotinib -0.059 | [1] -0.027 | duvelisib 0.105 | gandotinib 0.171 | doramapimod 0.014 | bafetinib 0.078 | [2] 0.133 | dasatinib 0.088 | [5] -0.1 | quisinostat 0.037 | [6] -0.004 | [7] 0.054 | [8] -0.382
